AGP1 TOR yeast – yeast TOR pathway AGP1-GFP modulation. S. cerevisiae AGP1-GFP multiplex flow cytometry, 3 h; GFP as percent of DMSO wells. GFP response vs DMSO, % at 10 µM. hit rate 0.02% among 320,000. AID 2066;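 active means GFP response relative to DMSO above a set limit, near screen average plus 3 SD, cut at about 150% in these data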;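 further: median GFP channel fluorescence of the gated AGP1 strain per well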
LAP4 TOR yeast – alters LAP4-GFP fluorescence in TOR pathway yeast screen | GFP response vs DMSO, % at 10 µM | S. cerevisiae LAP4-GFP multiplex, flow cytometry GFP, 3 h; median GFP as percent of DMSO wells | hit rate 0.34% among 320,000;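 active means GFP response vs DMSO above a set limit, about the screen mean plus 3 SD, cut at about 150% in these data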
RPL19A TOR yeast – alters RPL19A-GFP fluorescence in TOR pathway yeast screen; percent response vs DMSO, % at 10 µM; hit rate 0.3% among 330,000; S. cerevisiae RPL19A-GFP strain, flow cytometry, 3 h; stronger effect = lower value;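 active means percent response vs DMSO below 50%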;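 further: median channel GFP fluorescence of the barcoded RPL19A-GFP strain; ratio of sample median GFP to plate DMSO average so 100% = DMSO; lower means less RPL19A-GFP as with rapamycin TOR inhibition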
MEP2 TOR yeast – modulators of TOR pathway MEP2-GFP in S. cerevisiae. S. cerevisiae MEP2-GFP strain, flow cytometry GFP, 3 h; 100% = DMSO control level. GFP response vs DMSO, % at 10 µM. hit rate 0.51% among 330,000;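 active means GFP response versus DMSO above a set limit, roughly screen mean plus 3 SD, cut at about 180% in these data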;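 further: median GFP fluorescence of the barcode-gated MEP2-GFP cells per well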
CIT2 TOR yeast – alters CIT2-GFP fluorescence in TOR pathway yeast screen. S. cerevisiae CIT2-GFP strain, flow cytometry, 3 h; 100 means same as DMSO wells. GFP response vs DMSO, % at 10 µM. hit rate 0.065% among 320,000. AID 2029;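 active means GFP response relative to DMSO above a set limit, near the screen mean plus 3 SD, cut at about 150% in these data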;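 further: ratio of well median GFP fluorescence to mean of DMSO wells on the plate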
GASC-1 inh – inhibitors of human GASC-1 (JMJD2C) demethylase. Q9H3R0. GST-JMJD2C(1-420) H3K9me3 demethylation, DELFIA europium. inhibition, % at 2.35 µM. hit rate 0.069% among 330,000. AID 2099;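 active means more than half of a compound's replicate wells show inhibition beyond 50%, single wells judged on their own value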;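 further: signal counts dimethyl H3K9 product captured on neutravidin plate; 0% = median of DMSO wells and 100% = 0.3 times that DMSO median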
Target sequence (Q9H3R0 1-420 limits assumed): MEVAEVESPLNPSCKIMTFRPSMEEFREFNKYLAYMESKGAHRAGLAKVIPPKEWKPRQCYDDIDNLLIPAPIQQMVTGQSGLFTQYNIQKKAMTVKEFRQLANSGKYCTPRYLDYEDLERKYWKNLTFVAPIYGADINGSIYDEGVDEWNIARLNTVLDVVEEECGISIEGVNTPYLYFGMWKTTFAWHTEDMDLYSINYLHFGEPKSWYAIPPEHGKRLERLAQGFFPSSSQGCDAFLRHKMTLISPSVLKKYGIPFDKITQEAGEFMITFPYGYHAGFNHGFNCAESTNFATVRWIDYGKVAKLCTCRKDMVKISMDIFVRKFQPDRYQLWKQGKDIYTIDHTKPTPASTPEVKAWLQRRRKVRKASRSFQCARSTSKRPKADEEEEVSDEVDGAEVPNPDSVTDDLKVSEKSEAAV
LAP4 cherry2 – second confirmation of modulators of TOR reporter LAP4-GFP in yeast | shares compounds with LAP4 TOR yeast | S. cerevisiae LAP4-GFP strain, flow cytometry GFP, 3 h | GFP response vs DMSO, % at 10 µM | hit rate 20% among 590 | AID 2621;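 active means GFP signal as percent of the solvent control above about 150%, meaning raised reporter expression, limit read from the data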;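 further: ratio of well median GFP fluorescence to plate DMSO mean so 100% = DMSO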
MEP2-GFP pick2 – reconfirmed MEP2-GFP TOR pathway modulator in yeast | GFP response vs DMSO, % at 10 µM | S. cerevisiae MEP2-GFP strain, flow cytometry GFP, 3 h | hit rate 10% among 590 | shares compounds with LAP4 TOR yeast;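 active means GFP signal above 150% of the solvent control wells, that is a rise of more than half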;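 further: median channel GFP fluorescence of all gated yeast cells per well; ratio of median GFP to plate DMSO average so 100% = DMSO level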
RPL19A-GFP pick2 – yeast RPL19A-GFP TOR reporter modulation, second cherry pick. shares compounds with LAP4 TOR yeast. S. cerevisiae RPL19A-GFP strain, flow cytometry GFP, 3 h; stronger effect = lower value; 100% means same as DMSO wells. GFP response vs DMSO, % at 10 µM. hit rate 3% among 590;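 active means under 65% GFP response relative to DMSO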;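 further: median GFP channel fluorescence per well over the all cells gate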
CIT2-GFP pick2 – second confirmation of modulators of TOR reporter CIT2-GFP in yeast | shares compounds with LAP4 TOR yeast | GFP response vs DMSO, % at 10 µM | hit rate 8% among 590 | S. cerevisiae CIT2-GFP strain, flow cytometry GFP, 3 h; DMSO control wells read 100%;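 active means GFP response vs DMSO above about 150%, limit read from the data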;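 further: median green fluorescence per well over all gated yeast cells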
AGP1 GFP CP2 – reconfirmed modulator of AGP1-GFP TOR reporter in yeast; shares compounds with LAP4 TOR yeast; S. cerevisiae AGP1-GFP strain, flow cytometry GFP, 3 h; percent response vs DMSO, % at 10 µM; 590 tested, under 10 active; AID 2643;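 active means over 150 percent of DMSO response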;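 further: median GFP channel fluorescence over all cells without mother daughter split; sample median GFP divided by mean DMSO control so 100% equals DMSO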
Yeast autofluor – compound is autofluorescent in yeast s288c cells; shares compounds with LAP4 TOR yeast; AID 2757; 610 tested, under 10 active; fluorescence change (kMESF span) at 33 µM; S. cerevisiae s288c, 520 nm autofluorescence, flow cytometry, 3 h; stronger effect = higher value; zero means same as solvent-only cells;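 active means fluorescence span over the dose series, or activity score, above about 33, limit read from the data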
TORC1 bypass – stops wildtype yeast growth while TORC1 bypass cells still grow; shares compounds with LAP4 TOR yeast; S. cerevisiae BY4741 spot growth rating, 48-72 h; stronger effect = lower value; growth rating (0-3) at 30 µM; 120 tested, under 10 active; AID 504456;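 active means growth rating at most 1 for wild type yeast while the TORC1 bypass strain still grows fully, rated 3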
* marks the source's active call; other numbers are inactive results; [ ] = remark or other dose. Most compounds without a hit are left out; they make up all but 0.97% or so of the library.

Results for CC1CN(C(=O)CCNS(=O)(=O)c2ccc(Br)cc2)CC(C)O1 (centres undefined) ?
AGP1 TOR yeast: 107; LAP4 TOR yeast: 113; RPL19A TOR yeast: 103; MEP2 TOR yeast: 108; CIT2 TOR yeast: 100; GASC-1 inh: 3

Results for Cc1ccc2[nH]cc(C(=O)CN3CCN(c4ccccn4)CC3)c2c1 ?
AGP1 TOR yeast: 23; LAP4 TOR yeast: 88; RPL19A TOR yeast: 62; MEP2 TOR yeast: 174; CIT2 TOR yeast: 101; GASC-1 inh: 1; LAP4 cherry2: 106; MEP2-GFP pick2: 105; RPL19A-GFP pick2: 96; CIT2-GFP pick2: 107; AGP1 GFP CP2: 98

What do the screens show for `CCOC(=O)COc1ccc2ccccc2c1/C=C/[N+](=O)[O-]`?
AGP1 TOR yeast: 86; LAP4 TOR yeast: 230*; RPL19A TOR yeast: 79; MEP2 TOR yeast: 84; CIT2 TOR yeast: 89; GASC-1 inh: 5; LAP4 cherry2: 293*; MEP2-GFP pick2: 114; RPL19A-GFP pick2: 82; CIT2-GFP pick2: 118; AGP1 GFP CP2: 98; Yeast autofluor: 0.1

What do the screens show for `CC(C)C(=O)NC(c1cccs1)c1cc([N+](=O)[O-])c2cccnc2c1O` (centres undefined)?
AGP1 TOR yeast: 55; LAP4 TOR yeast: 153*; RPL19A TOR yeast: 88; MEP2 TOR yeast: 128; CIT2 TOR yeast: 109; GASC-1 inh: 13; Yeast autofluor: -0.1

How did Clc1cnc(N/N=C/c2cccs2)c(Cl)c1 do in these assays?
AGP1 TOR yeast: 83; LAP4 TOR yeast: 158*; RPL19A TOR yeast: 99; MEP2 TOR yeast: 98; CIT2 TOR yeast: 92; GASC-1 inh: -17; Yeast autofluor: 0.41

How did Cc1ccc(SCC(=O)NNC(=O)CCS(=O)(=O)c2ccc(C)cc2)cc1 do in these assays?
AGP1 TOR yeast: 115; LAP4 TOR yeast: 219*; RPL19A TOR yeast: 76; MEP2 TOR yeast: 109; CIT2 TOR yeast: 87; GASC-1 inh: -3; LAP4 cherry2: 105; MEP2-GFP pick2: 101; RPL19A-GFP pick2: 99; CIT2-GFP pick2: 103; AGP1 GFP CP2: 99

What do the screens show for `COc1ccc(OC)c(S(=O)(=O)n2nc(C)cc2C)c1`?
AGP1 TOR yeast: 92; LAP4 TOR yeast: 96; RPL19A TOR yeast: 96; MEP2 TOR yeast: 97; CIT2 TOR yeast: 91; GASC-1 inh: -15

How did CCCCC(CC)CN=C(N)NC(N)=NCCCCCCN=C(N)NC(N)=NCC(CC)CCCC (centres undefined) do in these assays?
AGP1 TOR yeast: 85; LAP4 TOR yeast: 160*; RPL19A TOR yeast: 95; MEP2 TOR yeast: 104; CIT2 TOR yeast: 60; LAP4 cherry2: 126; MEP2-GFP pick2: 148; RPL19A-GFP pick2: 99; CIT2-GFP pick2: 78; AGP1 GFP CP2: 106

Results for COc1ccc2nc(Cl)cc(Cl)c2c1 ?
AGP1 TOR yeast: 100; LAP4 TOR yeast: 99; RPL19A TOR yeast: 94; MEP2 TOR yeast: 97; CIT2 TOR yeast: 96; GASC-1 inh: -19

How did Cc1cc(NC(=O)CSc2nnc(-c3ccncc3)n2-c2ccc(F)cc2)no1 do in these assays?
AGP1 TOR yeast: 75; LAP4 TOR yeast: 98; RPL19A TOR yeast: 63; MEP2 TOR yeast: 135; CIT2 TOR yeast: 91; GASC-1 inh: 8; LAP4 cherry2: 100; MEP2-GFP pick2: 103; RPL19A-GFP pick2: 100; CIT2-GFP pick2: 97; AGP1 GFP CP2: 97

How did CCOc1cc2c(C#N)c(N(CC)CC)nc(N)c2c(N)n1 do in these assays?
AGP1 TOR yeast: 70; LAP4 TOR yeast: 153*; RPL19A TOR yeast: 95; MEP2 TOR yeast: 89; CIT2 TOR yeast: 67; GASC-1 inh: 13; LAP4 cherry2: 101; MEP2-GFP pick2: 100; RPL19A-GFP pick2: 99; CIT2-GFP pick2: 100; AGP1 GFP CP2: 97

Results for CCS(=O)(=O)N1CCC(C(=O)Nc2ccc3c(c2)CCC3)CC1 ?
AGP1 TOR yeast: 116; LAP4 TOR yeast: 91; RPL19A TOR yeast: 95; MEP2 TOR yeast: 101; CIT2 TOR yeast: 154*; GASC-1 inh: 15; LAP4 cherry2: 98; MEP2-GFP pick2: 102; RPL19A-GFP pick2: 100; CIT2-GFP pick2: 97; AGP1 GFP CP2: 100

Results for CC1CC(C)CN(CC(=O)Nc2cc(S(=O)(=O)N3CCOCC3)ccc2N2CCCC2)C1 (centres undefined) ?
AGP1 TOR yeast: 97; LAP4 TOR yeast: 93; RPL19A TOR yeast: 98; MEP2 TOR yeast: 105; CIT2 TOR yeast: 98; GASC-1 inh: -1

How did COc1ccc(NC(=O)C2CCCN2C(=O)NC2CCCCC2)cc1 (centres undefined) do in these assays?
AGP1 TOR yeast: 97; LAP4 TOR yeast: 90; RPL19A TOR yeast: 103; MEP2 TOR yeast: 102; CIT2 TOR yeast: 109; GASC-1 inh: 35

What do the screens show for `CCCCN(CCCNC(=O)c1ccc(CS(=O)(=O)c2ccc(OC)cc2)o1)Cc1ccccc1`?
AGP1 TOR yeast: 16; LAP4 TOR yeast: 91; RPL19A TOR yeast: 58; MEP2 TOR yeast: 142; CIT2 TOR yeast: 95; GASC-1 inh: 1; LAP4 cherry2: 102; MEP2-GFP pick2: 98; RPL19A-GFP pick2: 101; CIT2-GFP pick2: 102; AGP1 GFP CP2: 101

How did O=C(NCCCN1CCOCC1)c1cc(S(=O)(=O)N2CCOCC2)ccc1Cl do in these assays?
AGP1 TOR yeast: 100; LAP4 TOR yeast: 93; RPL19A TOR yeast: 101; MEP2 TOR yeast: 102; CIT2 TOR yeast: 100; GASC-1 inh: 9

How did CC(Nc1cc(C)cc(C)c1)=[N+](C)CCNS(=O)(=O)c1ccc(Cl)cc1 do in these assays?
AGP1 TOR yeast: 114; LAP4 TOR yeast: 101; RPL19A TOR yeast: 92; MEP2 TOR yeast: 108; CIT2 TOR yeast: 152*[may fluoresce green]; GASC-1 inh: 3
